In the library only some 1% were active in any assay of this set; here they are far more common.
EBNA-1 inh = blocks EBNA-1 binding to DNA; EBNA-1 DNA binding, fluorescence polarization; AID 1950; inhibition, % at 14.8 µM; hit rate 0.34% among 300,000; in the data active = inhibition above about 28%
ZTA counter = counter-screen for EBNA-1 inhibitors: inhibitors of Epstein-Barr virus ZTA | ZTA-DNA binding, fluorescence polarization | P03206 | hit rate 0.15% among 320,000 | AID 2234 | inhibition, % at 11 µM; in the data active = inhibition above about 33%
Target sequence (P03206 whole entry, looked up): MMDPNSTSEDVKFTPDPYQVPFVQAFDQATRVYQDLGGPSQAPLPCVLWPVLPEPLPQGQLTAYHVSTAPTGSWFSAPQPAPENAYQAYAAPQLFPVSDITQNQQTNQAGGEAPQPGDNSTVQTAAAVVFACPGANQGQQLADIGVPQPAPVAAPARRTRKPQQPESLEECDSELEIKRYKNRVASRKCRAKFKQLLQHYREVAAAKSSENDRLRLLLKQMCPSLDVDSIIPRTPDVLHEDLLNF
MEX-5 binding = C. elegans MEX-5 TCR-2 RNA binding activity | Q9XUB2 | MEX-5/FITC-TCR2 RNA binding, fluorescence polarization; hits give low values | hit rate 0.38% among 300,000 | activity score (negative = inhibition of binding), % at 10 µM | AID 1832;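 active = inhibition past about -25% in most replicates, and total fluorescence under double the plate's negative control median, limit read from the data; inconclusive = replicates evenly split on the limit, or fluorescence at least double controls; inactive = too little inhibition in most replicates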
EBV gp42 inh = blocks Epstein-Barr virus glycoprotein 42 binding. Fluorescence polarization binding assay, mP read-out. inhibition, % (tested at 21.74 µM). hit rate 0.42% among 220,000. AID 1085. Q1HVG2; in the data active = inhibition above about 50%
Target sequence (Q1HVG2 whole entry, looked up): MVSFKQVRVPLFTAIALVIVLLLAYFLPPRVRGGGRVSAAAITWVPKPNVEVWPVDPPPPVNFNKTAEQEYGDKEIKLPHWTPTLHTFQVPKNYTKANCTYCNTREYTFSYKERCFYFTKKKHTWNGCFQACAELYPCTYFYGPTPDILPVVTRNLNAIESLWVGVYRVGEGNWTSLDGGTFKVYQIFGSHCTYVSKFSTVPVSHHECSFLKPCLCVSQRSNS
Each line names hits and unclear results; the compound was inactive in the other large screens.

O=C(COc1ccccc1)NS(=O)(=O)c1ccccc1	none (no result: EBV gp42 inh)
O=C(O)CCNC(=O)c1ccc(N=Nc2ccc(O)c(C(=O)O)c2)cc1	none (no result: EBNA-1 inh, ZTA counter, EBV gp42 inh)
COc1ccc(C2c3ccc(O)cc3Oc3ncn(Cc4ccco4)c(=N)c32)cc1OC (stereo not given)	MEX-5 binding -29
CCOC(=O)Cc1csc(NC(=O)c2sc3nc4cc(C)ccc4cc3c2N)n1	MEX-5 binding -49.9
C=CCOc1c(Cl)cc(CNc2ccc(N(C)C)cc2)cc1OC	EBNA-1 inh active, ZTA counter active
COc1cc(Cl)c(S(=O)(=O)NCCCn2ccnc2)cc1Cl	none (no result: EBV gp42 inh)
Cc1nn(C(C)C(=O)NCCCN2CCCCCC2)c(=O)c2cc3sccc3n12 (stereo not given)	none (no result: EBV gp42 inh)
CN1C(=O)/C(=C2\SC(=S)N(CCCCCC(=O)O)C2=O)c2ccccc21	EBV gp42 inh 73
CN(C)c1ccc(/C=N/N(CCC(=O)NC(C)(C)C)C2=NS(=O)(=O)c3ccccc32)cc1	MEX-5 binding -53 (no result: EBV gp42 inh)
O=C(N=Nc1c(O)[nH]c2ccc([N+](=O)[O-])cc12)c1cc(-c2ccccc2Cl)nc2ccccc12	EBV gp42 inh 73
COc1cc(/C=C2\N=C(c3ccccc3)OC2=O)ccc1OCc1c(C)no[n+]1[O-]	none
CC(=O)N(C)c1ccc(N=Nc2c(C)[nH]n(C(N)=S)c2=O)cc1	MEX-5 binding -32.1
Cc1cc(OC(=O)c2ccc(C)c(C)c2)c([N+](=O)[O-])c(=O)[nH]1	none (no result: EBV gp42 inh)
Cc1cc(-c2nc3c4c5c(sc4[nH]c(=O)n3n2)CCC5)c(C)o1	EBV gp42 inh 60.0
O=c1[nH]c(/C=C\c2ccc(O)c(O)c2)nc(O)c1[N+](=O)[O-]	MEX-5 binding -29.7 (no result: EBNA-1 inh, ZTA counter, EBV gp42 inh)
Cc1ccc(N=C2NC(=O)/C(=C/c3cn(C)c4ccccc34)S2)cc1C	EBV gp42 inh 82.0 (no result: MEX-5 binding)
COCCn1c(N)c(Sc2ccc(Cl)cc2)c(=O)[nH]c1=O	none (no result: EBV gp42 inh)
Cc1c(NC2=C(Cl)C(=O)N(c3ccccc3)C2=O)c(=O)n(-c2ccccc2)n1C	none
COc1cc(CNC(=O)c2ccccc2NC(=O)C2=C(C)OCCS2)cc(OC)c1OC	none (no result: EBV gp42 inh)
O=C(N/N=C/c1ccc([N+](=O)[O-])o1)c1cc2c(ccc3ccccc32)o1	EBV gp42 inh 60 (no result: EBNA-1 inh, ZTA counter, MEX-5 binding)
O=[N+]([O-])c1cc(S(=O)(=O)N2CCOCC2)ccc1N1CCCC1	none
C=CCN1C(=O)/C(=C2/Sc3ccc(OC)cc3N2CC)SC1=S	MEX-5 binding -39.8 (no result: EBV gp42 inh)
COc1ccc(C(CNC(=O)c2cc(S(=O)(=O)N3CCCC3)ccc2Cl)N2CCCC2)cc1 (stereo not given)	none (no result: EBNA-1 inh, MEX-5 binding, EBV gp42 inh)
COc1ccc(NC(=O)c2ccccc2NS(=O)(=O)c2ccc(CNC(C)=O)cc2)c(OC)c1	none (no result: EBV gp42 inh)
O=C(/C=C/c1ccc(NC(=O)c2ccccc2-c2ccccc2C(=O)O)cc1)c1ccccc1	ZTA counter 40.9 (no result: EBV gp42 inh)
COc1ccc(C(=O)Nc2c(N)nc(SCC(=O)c3ccccc3)[nH]c2=O)cc1	none (no result: EBV gp42 inh)
Nn1c(C2CCC2)nc2cc(Cl)ccc2c1=O	none (no result: EBV gp42 inh)
COc1ccc(C2C(C(=O)c3cccs3)=C(O)C(=O)N2c2nnc(C)s2)cc1OC (stereo not given)	MEX-5 binding -60, EBV gp42 inh 91
CCSc1nnc(-c2sc3nnc(-c4ccccc4)c(-c4ccccc4)c3c2N)o1	MEX-5 binding inconclusive, EBV gp42 inh 167
O=C(CSc1nc(-c2ccccc2)nc2c1Cc1ccccc1O2)Nc1ccc(C(=O)O)cc1	EBV gp42 inh 87 (no result: EBNA-1 inh, ZTA counter, MEX-5 binding)
O=C(CN(CC1CCCO1)C(=O)CNS(=O)(=O)c1ccc(F)cc1)NCc1ccc(F)cc1 (stereo not given)	none (no result: EBV gp42 inh)
CCOC(=O)c1c(C)[nH]c(C(=O)OCC(=O)Nc2cc(Cl)ccc2OC)c1C	none
CCOc1cc(CNc2ccc(N3CCCC3)cc2)cc(Cl)c1OC	EBNA-1 inh 97.5, ZTA counter 158.5
CC1=CC(=O)c2c(O)ccc(O)c2C1=O	EBNA-1 inh 42, ZTA counter 36, EBV gp42 inh 116 (no result: MEX-5 binding)
COc1ccc(NC(=O)c2ccc(OC)c(S(=O)(=O)N3CCCCC3C)c2)cn1 (stereo not given)	none (no result: EBNA-1 inh, MEX-5 binding, EBV gp42 inh)
CCCCn1c(=O)[nH]c2nc3cc(N)ccc3nc2c1=O	EBV gp42 inh 174 (no result: MEX-5 binding)
NC(=O)c1ccccc1NC(=O)CN1CCN(Cc2ccc(Cl)cc2Cl)CC1	none (no result: EBV gp42 inh)
CCCc1cc(=O)n(-c2nc3ccccc3s2)[nH]1	EBV gp42 inh 69 (no result: MEX-5 binding)
CC(=O)N1CCc2c(sc(NC(=O)C3COc4ccccc4O3)c2C(N)=O)C1 (stereo not given)	none (no result: EBV gp42 inh)
N#CC(C(=O)NC1CCCCC1)c1nc2ccccc2nc1N1CCN(c2ccccc2F)CC1 (stereo not given)	none (no result: MEX-5 binding)
Cc1nnc(N2C(=O)C(O)=C(C(=O)c3ccco3)C2c2cccc([N+](=O)[O-])c2)s1 (stereo not given)	none (no result: EBV gp42 inh)
O=C(CSc1nc(-c2ccccc2)nc2ccccc12)Nc1cccc(C(=O)O)c1	none
Cn1c(N=Nc2ccc(N3CCOCC3)cc2)[n+](C)c2ccccc21	MEX-5 binding -31 (no result: EBNA-1 inh, ZTA counter)
O=c1[nH]c(S)c(/C=C2\C=Nc3ccccc32)s1	EBV gp42 inh 62.7
COc1ccc(C(=O)Nc2ccccc2N2CCN(C(=O)c3ccccc3)CC2)cc1Br	none (no result: EBV gp42 inh)
COc1cccc(/C=C2\CCC(C3CCCC3)C2=O)c1OC (stereo not given)	none (no result: EBV gp42 inh)
CN1C(=O)/C(=C/c2ccc3c(c2)OCO3)N=C1c1ccccc1	MEX-5 binding -33
COc1ccc(C2C(C(=O)c3cccs3)=C(O)C(=O)N2c2nncs2)cc1 (stereo not given)	MEX-5 binding -85, EBV gp42 inh 133
O=C(NC1CCCCC1)C(c1cccs1)N(C(=O)c1ccccn1)c1ccccc1 (stereo not given)	none
COc1ccc(C2(c3ccc(OC)cc3)NC(=O)N(CC(=O)N(C)C3CCC(C)CC3)C2=O)cc1 (stereo not given)	none (no result: EBNA-1 inh, MEX-5 binding, EBV gp42 inh)
O=C(NCc1ccc(Cl)cc1)c1n[nH]c([N+](=O)[O-])c1Cl	none
COc1ccc(/C=N/NC2=NS(=O)(=O)c3ccccc32)cc1	none (no result: EBV gp42 inh)
COc1ccccc1C(=O)N=Nc1c(O)[nH]c2ccc([N+](=O)[O-])cc12	none (no result: EBNA-1 inh, ZTA counter, MEX-5 binding)
CCn1c(COC(=O)CNC(=O)c2ccccc2F)nc2cc(S(=O)(=O)N(C)C)ccc21	none (no result: EBV gp42 inh)
Cc1cc(=O)oc2cc(OCC(=O)N/N=C/c3cc([N+](=O)[O-])ccc3O)ccc12	EBV gp42 inh 92
Cc1nc2ccccc2c(=O)n1CCc1ccccc1	none (no result: EBV gp42 inh)
CC1=NN(C(N)=S)C(=O)C1N=Nc1ccc(S(N)(=O)=O)cc1 (stereo not given)	MEX-5 binding -68.7 (no result: EBV gp42 inh)
N#Cc1ccc(S(=O)(=O)NC2CCCCNC2=O)cc1 (stereo not given)	none (no result: EBV gp42 inh)
Nc1c(S(=O)(=O)c2ccccc2)c2nc3ccccc3nc2n1Cc1ccco1	EBV gp42 inh 62
C=CCOc1ccc(C2C(C(=O)c3cccs3)=C(O)C(=O)N2c2nnc(C)s2)cc1 (stereo not given)	MEX-5 binding -30 (no result: EBV gp42 inh)
Cc1ccc(N/C=C/C(=O)c2sc(-c3ccccc3)nc2C)cc1	MEX-5 binding -37.6
CC(=O)N1CCc2cc(Br)cc(S(=O)(=O)N3CCC(C(=O)O)CC3)c21	none (no result: EBV gp42 inh)
c1ccc(C2=NN(c3ccccc3)CC2)cc1	none
Cc1cccc(NC(=O)CSc2nnc(C)c(C)n2)c1	none (no result: EBV gp42 inh)
CN1CCC(=C2c3ccccc3C(O)c3ccccc32)CC1 (stereo not given)	none
COc1ccc(Nc2nc3ccccc3nc2NS(=O)(=O)c2cccs2)c(OC)c1	MEX-5 binding -40.0
